Data: PubChem BioAssay (NCI)
Compounds without any hit were thinned out: in the full panel of roughly 79,000, 15% have a hit. Unmarked numbers belong to inactive results. The source made the active and inactive calls. Cut-off read from the data, not from the text of the source: active = growth inhibition above about 70%; inactive = the rest.

Columns and labels:
[1] = NCI Yeast Anticancer Drug Screen. Data for the rad50 strain (AID 155);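 note: 0% = growth of vehicle-only cultures of the same strain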; settings: S. cerevisiae rad50 strain growth inhibition, active compounds read high
Summary of the method: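 Genetically altered yeast (DNA repair pathway); compound treatment; growth inhibition vs vehicle ctrl.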

[2] = NCI Yeast Anticancer Drug Screen. Data for the mec2-1 strain (AID 157); settings: S. cerevisiae mec2-1 strain, active compounds read high
Summary of the method: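 Readout is yeast growth inhibition, normalised to vehicle-treated controls, in the mec2-1 strain exposed to compound.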

[3] = NCI Yeast Anticancer Drug Screen. Data for the sgs1 mgt1 strain (AID 161);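 note: 0% = growth of cultures given vehicle only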; settings: S. cerevisiae sgs1 mgt1 strain, active compounds read high
Summary of the method: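 This yeast growth screen uses a strain with defined DNA-repair lesions; compound-treated growth is compared with vehicle-treated growth.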

[4] = NCI Yeast Anticancer Drug Screen. Data for the cln2 rad14 strain (AID 165);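 note: 0% = growth equal to vehicle treated cultures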; settings: S. cerevisiae cln2 rad14 strain, active compounds read high
Summary of the method: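 Relative to vehicle controls, growth inhibition of compound-treated cln2 rad14 yeast was recorded.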

[5] = NCI Yeast Anticancer Drug Screen. Data for the bub3 strain (AID 167); settings: S. cerevisiae bub3 mutant strain, active compounds read high
Summary of the method: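 Yeast carrying a defined mutation is treated with each compound, and growth is compared with that of vehicle-exposed cells to give inhibition.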

[6] = NCI Yeast Anticancer Drug Screen. Data for the mlh1 rad18 strain (AID 175); settings: S. cerevisiae mlh1 rad18 strain growth inhibition, active compounds read high
Summary of the method: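 Test agents were incubated with a yeast strain of defined genotype (DNA damage repair defect). Inhibition of growth was derived by comparison with vehicle-exposed cultures.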

[7] = at 5.0 µM (retest, dose inferred, filed as 0.5)
[8] = at 50.0 µM (retest, dose inferred, filed as 5.0)

| SMILES | growth inhibition [1, 7] | growth inhibition [1, 8] | growth inhibition ([1]; at 50.0 µM) | growth inhibition [2, 7] | growth inhibition [2, 8] | growth inhibition ([2]; at 50.0 µM) | growth inhibition [3, 7] | growth inhibition [3, 8] | growth inhibition ([3]; at 50.0 µM) | growth inhibition [4, 7] [%] | growth inhibition [4, 8] | growth inhibition ([4]; at 50.0 µM) | growth inhibition [5, 7] | growth inhibition [5, 8] | growth inhibition ([5]; at 50.0 µM) | growth inhibition [6, 7] | growth inhibition [6, 8] | growth inhibition ([6]; at 50.0 µM) |
| --- | --- | --- | --- | --- | --- | --- | --- | --- | --- | --- | --- | --- | --- | --- | --- | --- | --- | --- |
| CCC(=O)Oc1c(Br)c(Br)c(Br)c(Br)c1Br | 8% | 56% | 29% | 17% | 62% | 6% | 7% | 50% | 8.45% | 21 | 68% | 25.8% | 56% | 86% (active) | 92% (active) | 35% | 84% (active) | 19.5% |
| COC(=O)[C@@H]1c2cc3c(c(O)c2[C@@H](OC)C[C@@]1(C)O)C(=O)c1c(O)cc2c(c1C3=O)OC1O[C@@]2(C)[C@H](O)[C@@H](N(C)C)[C@@H]1O | 15% | 98% (active) | 64.2% | 10% | 95% (active) | 94% (active) | 9% | 98% (active) | 94% (active) | 4 | 97% (active) | 87.5% (active) | 5% | 97% (active) | 92.8% (active) | 12% | 97% (active) | 92.4% (active) |
| COc1ccccc1N=Nc1c(N)nc(N)[nH]c1=O | 4% | 14% | 6.4% | -10% | 16% | 1.05% | -17% | 14% | -2.05% | 0 | -7% | 11.6% | -2% | -2% | 52.5% | 15% | 20% | 9.8% |
| COc1ccc(C(=O)C(c2ccc(OC)cc2)C2(O)C(=O)Nc3c(Cl)cc(Cl)cc32)cc1 (configuration not stated) | 37% | 37% | 91% (active) | -20% | -20% | 92.3% (active) | 8% | 8% | 90% (active) | 25 | 25% | 90.9% (active) | -6% | -6% | 90.7% (active) | -18% | -18% | 90.7% (active) |
| COc1ccc2c(c1)CCC1OC(c3cccnc3)OC21 (configuration not stated) | -1% | 18% | 65.8% | -19% | -4% | 36.9% | -3% | 8% | 75.8% (active) | -5 | 11% | 55% | 10% | 25% | 30.6% | -10% | -15% | 70.9% (active) |
| O=C1OC(c2cccc(Cl)c2)=N/C1=C\C=C/c1ccccc1 | -3% | -10% | 14.1% | -27% | -15% | -7.9% | -8% | 1% | 17.6% | 19 | 21% | 11.8% | -1% | -10% | 11.9% | -16% | -39% | 3.9% |
| O=C1C(N2CCOCC2)=C(Cl)C(=O)c2ncccc21 | 66% | 95% (active) | 83.8% (active) | 30% | 97% (active) | 83.8% (active) | 35% | 96% (active) | 89.8% (active) | 13 | 92% (active) | 89% (active) | 31% | 97% (active) | 89.7% (active) | 61% | 96% (active) | 89.3% (active) |
| Cc1c(N)nc(C2CC(=O)N2CC(N)C(N)=O)nc1C(=O)NC(C(=O)NC(C)C(O)C(C)C(=O)NC(C(=O)NCCc1nc(-c2nc(C(=O)NCCNCC(C)O)cs2)cs1)C(C)O)C(OC1OC(CO)C(O)C(O)C1OC1OC(CO)C(O)C(OC(N)=O)C1O)c1cnc[nH]1 (configuration not stated) | 94% (active) | 97% (active) | 92.7% (active) | 82% (active) | 99% (active) | 93.3% (active) | 87% (active) | 98% (active) | 93.3% (active) | 61 | 92% (active) | 90.6% (active) | 77% (active) | 96% (active) | 93.8% (active) | 97% (active) | 98% (active) | 92.5% (active) |
| O=C1C(Cl)=C(Nc2ccc(S(=O)(=O)O)cc2)C(=O)c2ccccc21 | 23% | 99% (active) | 99.5% (active) | 33% | 100% (active) | 99.6% (active) | 35% | 100% (active) | 99.6% (active) | 12 | 99% (active) | 99.3% (active) | 74% (active) | 99% (active) | 99.5% (active) | 26% | 99% (active) | 99.4% (active) |
